Measured values taken from PubChem BioAssay (NCATS).
Records with an inconclusive call do not appear. Active and inactive are the calls of the source. Unless noted, no rule for the calls is given here.

Assays:
[1] = qHTS profiling for inhibitors of Plasmodium falciparum (3D7) proliferation (AID 743322);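 also: infected erythrocytes exposed to compound for 72 h before lysis; 100% = DMSO vehicle wells and 0% = 0.29 µM artemisinin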; details: P. falciparum 3D7 proliferation; at 28.7 µM (top of the series)
In short: (§1)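 Parasite DNA was quantified by SYBR Green I fluorescence (ex 485, em 535 nm) after overnight lysis in saponin/Triton buffer at room temperature. Cultures at 0.3% parasitemia and 2.5% hematocrit were first exposed to compound for 72 h at 37 C; signals were normalised to artemisinin (0.29 uM) and vehicle wells.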

[2] = qHTS profiling for inhibitors of Plasmodium falciparum (DD2) proliferation (AID 743323); details: lower = more inhibition; at 28.7 µM (top of the series)
In short: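 P. falciparum Dd2-infected erythrocytes (0.3% parasitemia, 2.5% hematocrit) exposed 72 h at 37 C, 5% CO2. Lysis with SYBR Green, overnight at room temperature, fluorescence 485/535 nm; normalized to 0.29 uM artemisinin and DMSO.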

[3] = qHTS profiling for inhibitors of Plasmodium falciparum (HB3) proliferation (AID 743324; active = well fitted curve in the direction sought with a large enough effect; an effect the other way counts as inactive or inconclusive;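 also: 100% = DMSO vehicle wells and 0% = artemisinin-treated control wells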); details: Plasmodium falciparum HB3 blood-stage proliferation; at 28.7 µM (top of the series)
In short: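 SYBR Green fluorescence (485 ex/535 em) of lysed cultures, incubated overnight at room temperature in the dark, quantifies parasite DNA. Infected erythrocytes at 0.3% parasitemia and 2.5% hematocrit were exposed 72 h; values normalized to DMSO and 0.29 uM artemisinin controls.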

[4] = qHTS profiling of the MIPE4 collection as inhibitors of Plasmodium falciparum (DD2) proliferation (AID 743345); details: P. falciparum Dd2 in erythrocytes, SYBR Green DNA, 72 h; at 28.5 µM (top of the series) unless noted
In short: as §1

[5] = qHTS profiling of the MIPE4 collection as inhibitors of Plasmodium falciparum (DD2) proliferation (Rep 2) (AID 743346); details: P. falciparum Dd2 in erythrocytes, SYBR Green DNA, 72 h; at 28.5 µM (top of the series) unless noted
In short: as §1

[6] = qHTS profiling of the MIPE4 collection as inhibitors of Plasmodium falciparum (HB3) proliferation (AID 743347);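 also: plate controls were DMSO vehicle wells for no effect and artemisinin wells for full effect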; details: P. falciparum HB3 in erythrocytes, SYBR Green DNA, 72 h; at 28.5 µM (top of the series) unless noted
In short: as §1

[7] = High-throughput drug toxicity screening in the BPDCN cell line Gen2.2 (AID 1224824); details: Gen2.2 BPDCN cells; at 45.8 µM (top of the series) unless noted;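 also: cells exposed to compounds for 48 h before reading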
In short: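 Gen2.2, 500 cells/well, phenol red-free RPMI/10% FBS/Pen-Strep; 48 h cpd, 37 °C/5% CO2; CTG lum, 15 min RT. Norm: DMSO = 100%, bortezomib 9.2 uM final = 0%.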

[8] = High-throughput drug toxicity screening in the BPDCN cell line Cal-1 (AID 1224825); details: Cal-1 BPDCN cell viability, qHTS; at 45.8 µM (top of the series) unless noted
In short: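 CellTiter-Glo luminescence after 48 h compound exposure; percent activity scaled with DMSO as 100% and bortezomib (9.2 uM final) as 0%. Cal-1 cells seeded at 500/well in RPMI, 10% FBS, no phenol red.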

[9] = qHTS assay for measurement of the activity of small molecule inhibitors on Zika virus induced Caspase-3 activity in human iPSC derived neural progenitor cells (hNPCs) (AID 1224857; active = well fitted curve in the direction sought with a large enough effect; an effect the other way counts as inactive or inconclusive; also: % of control where 0% means no effect; nearly all actives have a fitted effect of over 65% in size)
In short: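 In medium with heparin 2 ug/ml and cyclopamine 2 uM, hNPCs (350 cells/well) received compound for one hour and then Zika virus at 2 FFU/cell; caspase activity was measured by Caspase-Glo 3/7 luminescence 6 h post-infection.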

[10] = qHTS profiling of the MIPE4 collection as inhibitors of Plasmodium falciparum (3D7) proliferation (AID 743344);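 also: scaled between DMSO vehicle wells and 0.29 µM artemisinin as full inhibition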; details: P. falciparum 3D7 in erythrocytes, SYBR Green DNA fluorescence, 72 h; at 28.5 µM (top of the series) unless noted
In short: as §1

Row | Compound | remaining parasite growth % (stronger effect = lower value) [1] | activity, percent of control [2] | remaining proliferation (% of control), lower = more inhibition [3] | parasite growth remaining, % of DMSO control (lower = more inhibition) [4] | parasite growth, % of control (lower = inhibition) [5] | growth, % of control [6] | cell viability, % of control (lower = more cytotoxic) [7] | viability (% of control) [8] | Potency [9] | parasite growth, % of DMSO control [10]
1 | Cc1cc(Nc2cc(NC(=O)c3c(Cl)cccc3Cl)ccn2)nc(N)n1 | 0.674% | 6.07% | -0.262% | 6.82% | 10.1% | 8.82% | 12.1% | 8.08% | inactive | 
2 | Nc1ncnc2c1c(-c1cccc(OCc3ccccc3)c1)cn2C1CC(CN2CCCC2)C1 (stereo unspecified) |  |  |  | 7.32% | 9.07% | 8.63% | 5.16% | 1.43% | inactive | 5.35%
3 | COC(=O)Nc1nc2ccc(C(=O)c3ccc(F)cc3)cc2[nH]1 |  |  |  | 96.2% | 69.2% | 61.7% | 78.4% | 25% | inactive | 66.2%
4 | C=CC(=O)Nc1cccc(Oc2nc(Nc3ccc(N4CCN(C)CC4)cc3)ncc2Cl)c1 |  |  |  | 16.8% | 34.6% | 5.58% | 8.16% | 2.81% | inactive | 8.39%
5 | Cc1nc(Nc2n[nH]c3c2CN(C(=O)N[C@H](CN(C)C)c2ccccc2)C3(C)C)c2sccc2n1 |  |  |  | 7.44% | 9.85% | 6.35% | 0.772% | 1.64% | inactive | 4.72%
6 | Cn1cncc1[C@@](N)(c1ccc(Cl)cc1)c1ccc2c(c1)c(-c1cccc(Cl)c1)cc(=O)n2C | -0.555% | 5.8% | 1.12% |  | 20.3% | 5% | 3.19% | 2.26% | inactive | 6.1%
7 | CN1CCN(c2cc(C(=O)Nc3ccc4c(c3)-c3c(c(C(N)=O)nn3-c3ccc(F)cc3)CC4)c(Cl)cn2)CC1 | -2.46% | 0.473% | -0.224% | 7.41% | 16.2% | 3.51% | 5.17% | 3.02% | inactive | 
8 | O=C(Nc1cn[nH]c1-c1nc2ccc(CN3CCOCC3)cc2[nH]1)NC1CC1 |  |  |  | 12.9% | 8.07% | 4.19% | 4.46% | 3.55% | inactive | 5.31%
9 | C[C@@]12O[C@@H](C[C@]1(O)CO)n1c3ccccc3c3c4c(c5c6ccccc6n2c5c31)CNC4=O |  | 0.326% | 0.698% | 6.07% | 28.1% | 9.72% | 9.33% | 5.8% | inactive | 6.66%
